# The entries come from a sample that favours hits as a whole.
# mHTT-CaM PPI inh = disrupts binding of mutant huntingtin to calmodulin | P42858 | AlphaScreen His-mHTT/GST-CaM binding, luminescence | inhibition, % at 15 µM | 190,000 compounds, 3.6% hits
# Pf apPOL inh = Pf-apPOL DNA polymerase inhibition | Recombinant Pf-apPOL, molecular beacon fluorescence, 1.5 h | inhibition, % at 10 µM | 210,000 compounds, 0.25% hits
# Numbers stand for hits; - = inactive; . = not tested or not shown; + = active, no number. Rule as the data show it: active = inhibition above about 50%; inactive = the rest.
SMILES,mHTT-CaM PPI inh,Pf apPOL inh
N#CC1C(c2ccc3ccccc3n2)=CN(CC(=O)c2ccc([N+](=O)[O-])cc2)c2ccccc21 (stereo not drawn),-,75.4
Cc1cc(CN2CCC(CNC(=O)Nc3c(F)cccc3F)CC2)c(C)o1,-,-
COc1ccc(CCNC(=O)CCN2N=C(c3ccc(C)cc3)CCC2=O)cc1OC,87.0,-
O=C1NC(=O)/C(=C/c2ccc(Cl)c([N+](=O)[O-])c2)S1,-,-
COc1ccc(CCNC(=O)CCCN2C(=O)CCn3nc(C)cc32)cc1OC,-,-
Clc1cccc(CN2CCc3nc(N4CCN(c5ccccc5)CC4)ncc3C2)c1,-,-
Cc1cc(C)n(-c2ccc(Nc3ccc(NC(=O)c4ccco4)cc3)nn2)n1,67,-
COCCN=C1Nc2ccccc2NC12CCCN(C(=O)c1cc(OC)cc(OC)c1)C2 (stereo not drawn),-,-
CC(=O)Nc1ccc(-c2noc(C3CCN(C(=O)c4cc5ccccc5[nH]4)CC3)n2)cc1,98.2,-
O=C(Cc1ccc(F)cc1)Nc1nnc(C2CC(=O)N(c3ccc(F)cc3)C2)o1 (stereo not drawn),80,-
CC1=CC(=O)C(C(C)C)=C/C1=N\OC(=O)c1cccs1,+,-
c1ccc(-n2cnnc2C2CCCN(Cc3ccccn3)C2)cc1 (stereo not drawn),87,-
COc1ccc(C2Nc3ccccc3C3C=CCC32)cc1[N+](=O)[O-] (stereo not drawn),86,-
CCN1C(=O)C(C)(C(=O)NCc2ccc(OC)cc2OC)Oc2cccnc21 (stereo not drawn),-,-
O=C(CSc1nccn1-c1cccc(Cl)c1)Nc1cc(C(F)(F)F)ccc1Cl,-,-
CC1C(=O)N(c2ccc(Cl)cc2Cl)CCN1C(=O)C1CCC1 (stereo not drawn),-,-
Cc1ccc(CNC(=O)c2cnn3c(C)c(Cc4cccc(Cl)c4)c(C)nc23)cc1,-,-
O=C(NCc1ccc(Cl)cc1)c1nc(-c2ccncc2)cs1,66,-
O=C(CCN1CCOCC1)Nc1cc(Cl)cc(Cl)c1,.,-
CCCCC(=O)NC(c1cccs1)c1cc(Cl)c2cccnc2c1O (stereo not drawn),-,-
O=C(NCc1ccccc1)c1c(Cl)nsc1Cl,-,-
Cc1cc(=O)n(CC(=O)Nc2ccc(Cl)cc2)c(N2CCCC2)n1,58,-
O=S(=O)(c1ccc(C2Nc3c(Cl)cc(Cl)cc3C3C=CCC32)cc1)N1CCOCC1 (stereo not drawn),-,-
c1ccc(CNCc2cnc[nH]2)cc1,94,-
COc1cccc(NC(=O)c2ccccc2C)c1,-,-
SMILES,mHTT-CaM PPI inh,Pf apPOL inh
Cc1cc(C2C(C#N)=C(N)N(c3cccnc3)C3=C2C(=O)CCC3)c(C)s1 (stereo not drawn),-,-
CCC(C)(NC(=O)c1ccc(=O)[nH]c1)C(=O)NC1CCCCC1 (stereo not drawn),-,-
COc1ccc(-c2cc(SCc3ccccn3)ncn2)cc1,-,-
COCOCCn1cc(CN2CCS(=O)(=O)N(Cc3ccc(-c4ccc(Cl)nc4)cc3)C(CC(C)C)C2=O)nn1 (stereo not drawn),-,-
O=C(O)C#Cc1ccc([N+](=O)[O-])cc1,-,-
O=C(NCCN1CCN(C(=O)c2ccsc2)CC1)c1cc(-c2cccs2)[nH]n1,-,-
O=C(NCc1cc(-c2ccc3c(c2)OCO3)on1)c1cnc2ccccc2n1,-,-
COc1ccc(-c2nnc(NC(=O)c3ccc(S(=O)(=O)N4CCCCC4)cc3)o2)cc1,-,74
CN(Cc1ccccc1)Cc1ccc(Br)o1,-,-
CCNC(=O)N1CCCC1c1nc2cc(-c3ccc(N(C)C)cc3)ccc2o1 (stereo not drawn),84,-
COc1ccc(C(=O)N2N=C(c3ccc(Br)cc3)CC2(O)C(F)(F)F)cc1 (stereo not drawn),-,-
Cc1nc2sccn2c1-c1csc(Nc2cccc(O)c2)n1,73,-
Cc1[nH]c2ccccc2c1/C=N\Nc1nc2ccccc2[nH]1,+,.
O=C(NCc1ccc(F)cc1)C1CCN(c2cc(N3CCCCC3)ncn2)CC1,-,-
CC(C)NC(=O)c1ccccc1NC(=O)CN(c1ccccc1F)S(=O)(=O)c1ccccc1,-,91.9
CN(C)c1ccc2[nH]c3c(C(=O)O)cc(=O)c(=O)c=3oc2c1,67,.
COc1ccc(OC)c(Nc2nc(Cl)nc(Nc3cc(OC)ccc3OC)n2)c1,53.0,-
Cc1nc(-c2ccc(Sc3ccc(Cl)cc3)c([N+](=O)[O-])c2)cs1,.,-
c1ccc(CSc2nnc(-c3cccnc3)n2Cc2ccccc2)cc1,-,-
O=C1CN(C(=O)C2CC2)C(c2ccccc2)c2cc(Br)ccc2N1 (stereo not drawn),-,-
Cc1ccc(NC(=O)c2cccc3[nH]cc(CN4CCCC4)c23)cc1,-,-
O=C1[C@H](Cc2ccccc2)NCCCC[C@H](c2ccc(Cl)cc2)N1Cc1ccccc1,-,-
COc1cc(C(CCN2CCOCC2)c2c(OC)cc(OC)c3ccc(=O)oc23)cc(OC)c1OC (stereo not drawn),-,-
CC12CC(NC(=O)N1c1ccc(C(=O)NCc3cccnc3)cc1)c1ccccc1O2 (stereo not drawn),-,-
O=C(NC1CCCC1)C1CCc2nc(N3CCN(C(=O)C4CCC4)CC3)sc2C1 (stereo not drawn),-,-
SMILES,mHTT-CaM PPI inh,Pf apPOL inh
O=C(Nc1ccc([N+](=O)[O-])cc1)N1CCN(c2ccccn2)CC1,-,-
COCCN=C1Nc2ccccc2NC12CCCN(C(=O)c1n[nH]c3c1CCCC3)C2 (stereo not drawn),-,-
COc1ccccc1CNS(=O)(=O)c1ccc(OC)c(OC)c1,-,-
O=C(Nc1ncn[nH]1)c1ccc2nc(-c3ccco3)c(-c3ccco3)nc2c1,-,-
N#CC1=C(N)OC2=C(C(=O)CC(c3ccccc3)C2)C1c1ccc(Cl)cc1 (stereo not drawn),-,-
O=C(COc1ccc(-n2cnnn2)cc1)Nc1ccc(OC(F)(F)Cl)cc1,-,-
O=C(O)C1C2C=CC(C2)C1C(=O)Nc1nc(-c2ccc(Cl)cc2Cl)cs1 (stereo not drawn),-,-
O=c1oc2cc(O)ccc2cc1-c1csc(-c2ccc(Cl)cc2)n1,-,-
OC(CNCCc1ccccc1)CN1c2ccccc2Sc2ccccc21 (stereo not drawn),100.3,-
Cn1c(SCc2ccc(C(F)(F)F)cc2)nnc1C(F)(F)F,.,-
COc1ccccc1/C=C/C=C1/N=C(c2cc(Cl)ccc2OC)OC1=O,-,-
O=C(CSc1nnc2c(n1)[nH]c1ccccc12)Nc1ccccc1,-,-
CCc1c(C)nc2[nH]nc(-c3ccccc3)n2c1=O,-,-
COc1ccc(Cl)cc1NC(=O)c1c(NCc2cccs2)sc2c1CCC2,-,-
Cc1ccc(N(CC(=O)Nc2ccc(C(N)=O)cc2)S(=O)(=O)c2ccc(F)cc2)cc1,-,-
CC1CCCN(c2cc(NCCCC(=O)O)c3c4c(onc24)-c2ccccc2C3=O)C1 (stereo not drawn),77,-
CCc1ccc(N(CC(=O)N2CCN(c3ccccc3)CC2)S(=O)(=O)c2ccccc2)cc1,54,-
COc1cccc2sc(N3CCN(c4ccccc4)CC3)nc12,-,-
COC(=O)c1ccc(-c2csc(NC(=O)c3cc(C)no3)n2)cc1,-,-
Cc1cn(CCC(=O)O)c2ccccc12,.,-

# High-throughput results (PubChem BioAssay)
